Data published in PubChem BioAssay AID1159580 (chemical genetic matrix, 2015).
Out of some 5,500 compounds screened, about 2,000 (36%) were called active. Not shown: some 18% with an inconclusive outcome. Rule as the data show it: active = normalized growth mostly below about 0.91 (no sharp cut-off); inconclusive = no clear call, values can overlap the other calls; inactive = mostly above about 0.92. The list shows a part of the results.

Assay: chemical genetic growth profiling, strain panel (AID 1159580);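 also: tested at 20 µM; growth read once vehicle control cultures reached saturation at 30 °C; 1 = growth at the plate median or of vehicle wells; lower values mean less growth of the strain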
Conditions: growth OD
[1] = S. cerevisiae deletion strains, locus YAL013W, strain DEP1, hits give low values
[2] = S. cerevisiae deletion strains, locus YBR229C, strain ROT2, hits give low values
[3] = S. cerevisiae deletion strains, locus YDL101C, strain DUN1, hits give low values
[4] = S. cerevisiae deletion strains, locus YDL134C, strain PPH21, hits give low values
[5] = S. cerevisiae deletion strains, locus YDR150W, strain NUM1, hits give low values
[6] = S. cerevisiae deletion strains, locus YEL061C, strain CIN8, hits give low values
[7] = S. cerevisiae deletion strains, locus YGR078C, strain PAC10, hits give low values
[8] = S. cerevisiae deletion strains, locus YHR030C, strain SLT2, hits give low values
[9] = S. cerevisiae deletion strains, locus YHR087W, strain rtc3, hits give low values
[10] = S. cerevisiae deletion strains, locus YJR043C, strain POL32, hits give low values
[11] = S. cerevisiae deletion strains, locus YJR075W, strain HOC1, hits give low values
[12] = S. cerevisiae deletion strains, locus YLR039C, strain RIC1, hits give low values
[13] = S. cerevisiae deletion strains, locus YLR058C, strain SHM2 (second series), hits give low values
[14] = S. cerevisiae deletion strains, locus YLR085C, strain ARP6, hits give low values
[15] = S. cerevisiae deletion strains, locus YLR262C, strain YPT6, hits give low values
[16] = S. cerevisiae deletion strains, locus YML094W, strain GIM5, hits give low values
[17] = S. cerevisiae deletion strains, locus YMR219W, strain ESC1, hits give low values
[18] = S. cerevisiae deletion strains, locus YMR263W, strain SAP30, hits give low values
[19] = S. cerevisiae deletion strains, locus YNL128W, strain TEP1, hits give low values
[20] = S. cerevisiae deletion strains, locus YNL153C, strain GIM3, hits give low values
[21] = S. cerevisiae deletion strains, locus YNL298W, strain CLA4 (second series), hits give low values
[22] = S. cerevisiae deletion strains, locus YNL322C, strain KRE1, hits give low values
[23] = S. cerevisiae deletion strains, locus YNR030W, strain Alg12, hits give low values
[24] = S. cerevisiae deletion strains, locus YPL055C, strain LGE1, hits give low values
[25] = S. cerevisiae deletion strains, locus YPL241C, strain CIN2, hits give low values
[26] = S. cerevisiae deletion strains, locus YPR135W, strain CTF4, hits give low values
[27] = S. cerevisiae deletion strains, locus YMR307W, strain GAS1, hits give low values

Measured: normalized growth

COc1ccc(N=Cc2ccccc2O)cc1
active: [15] 0.813
inactive: [1] 0.993 | [2] 0.99 | [3] 0.991 | [4] 1.01 | [5] 0.952 | [6] 0.991 | [7] 0.995 | [8] 0.879 | [9] 0.969 | [10] 0.956 | [11] 0.967 | [12] 0.841 | [13] 0.988 | [14] 0.999 | [16] 0.978 | [17] 0.976 | [18] 0.963 | [19] 0.986 | [20] 1.01 | [21] 0.975 | [22] 0.985 | [23] 0.973 | S. cerevisiae deletion strains, locus YOL006C, strain TOP1, hits give low values 0.819 | [24] 0.912 | [25] 0.977 | [26] 0.86 | S. cerevisiae strains, strain wild type, hits give low values 0.977

COc1ccc(C=Nc2ccc(O)cc2)cc1
inactive: [1] 0.999 | [2] 1.01 | S. cerevisiae deletion strains, locus YCL061C, strain MRC1, hits give low values 0.979 | [3] 1.03 | [4] 1.03 | [5] 0.975 | [6] 1.05 | [7] 0.996 | [8] 1.04 | [9] 0.998 | [10] 0.99 | [11] 1.04 | S. cerevisiae deletion strains, locus YKL190W, strain CNB1, hits give low values 1.02 | [12] 0.936 | [13] 1.02 | [14] 1.03 | [15] 0.931 | [16] 1.01 | [17] 0.996 | [18] 1.02 | [27] 1.15 | [19] 1.02 | [20] 1.01 | [21] 1.04 | [22] 0.994 | [23] 1.01 | [24] 1.04 | [25] 0.987 | [26] 0.995

CCCN(CCC)CCc1c[nH]c2ccc(C(N)=O)cc12
inactive: S. cerevisiae deletion strains, locus YAL040C, strain CLN3, hits give low values 1.07 | S. cerevisiae deletion strains, locus YCL061C, strain MRC1 (second series), hits give low values 0.996 | S. cerevisiae deletion strains, locus YDR363W, strain ESC2, hits give low values 0.981 | S. cerevisiae deletion strains, locus YER002W, strain NOP16, hits give low values 0.991 | [18] 0.988 | [27] 1 | S. cerevisiae deletion strains, locus YNL175C, strain NOP13, hits give low values 1.05 | S. cerevisiae deletion strains, locus YNL197C, strain WHI3, hits give low values 1.02 | S. cerevisiae deletion strains, locus YNL224C, strain SQS1, hits give low values 0.994 | [22] 0.95 | S. cerevisiae deletion strains, locus YOR083W, strain WHI5 (second series), hits give low values 1.01 | [25] 0.988
